# Reference: PubChem BioAssay (NCATS)
# Results filed as inconclusive are left out. Where a call stands in place of a potency, no number is given. Activity calls are given as the source filed them. Calls come from the whole dose curve; as a rule, active = well fitted curve in the direction sought with a large enough effect; inconclusive = small, poorly fitted or top-dose-only effect, or another doubt; inactive = no such curve, though single readings can be large; an effect the other way counts as inactive or inconclusive.
# Key:
# [1] = target: Voltage-gated inwardly rectifying potassium channel KCNH2 (Homo sapiens) (UniProt Q12809); test: qHTS Assay for Small Molecule Inhibitors of the Human hERG Channel Activity (AID 588834); details: U2OS BacMam hERG, FluxOR thallium flux fluorescence; series mostly up to 46.1 µM;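 note: lower thallium flux fluorescence means stronger hERG block; nearly all actives have a fitted effect of over 50% in size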; note: potency is the fitted concentration of half-maximal effect
# How it was run: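 hERG-BacMam U2OS, 2000 cells/well; 0.7X FluxOR loading 1 hr RT dark; cpd ~10 min 37 °C; stim buffer; FDSS fluorescence 2 min @ 1 s; AC50 Hill fit.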
# [2] = target: Luciferin 4-monooxygenase (Photinus pyralis) (UniProt P08659); test: Biochemical firefly luciferase enzyme assay for NPC (AID 624030); note: nearly all actives have a fitted effect of over 70% in size; note: potency is the fitted concentration of half-maximal effect; details: purified P. pyralis luciferase, luminescence, 5 min; series mostly up to 58.6 µM
# How it was run: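 Counter-screen for direct inhibition of the luciferase enzyme by approved-drug library compounds, run at 10 nM enzyme in 50 mM Tris acetate (final). Luminescence was read within 5 min of enzyme-buffer addition and normalized to PTC124 versus DMSO (0%).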
# [3] = S16 Schwann cell viability assay (CellTiter-Glo assay) (AID 624031); details: S16 rat Schwann cells viability, 24 h; series mostly up to 57.5 µM;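 note: native untransfected S16 rat Schwann cells; cellular ATP luminescence as a viability measure; nearly all actives have a fitted effect of over 70% in size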
# How it was run: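 Cells were seeded at 500-750 per well in phenol red-free DMEM with 10% FBS and left overnight. Compounds or DMSO were pinned in, incubation ran 24 h at 37 °C/5% CO2, then CellTiter-Glo reagent was added and luminescence measured.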
# [4] = S16 Schwann cell PMP22 intronic element firefly luciferase assay (AID 624032); details: S16 rat Schwann cells, PMP22 element FLuc, 24 h; series mostly up to 57.5 µM; note: nearly all actives have a fitted effect of over 30% in size
# How it was run: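 Rat S16 Schwann cells stably carrying a PMP22 intronic element-driven Fluc reporter were seeded overnight, then exposed to compounds for 24 h at 37 °C. Luminescence was normalized to PTC124 (positive control) and DMSO (0% activity).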
# Chain of Luciferin 4-monooxygenase (Photinus pyralis) (P08659 whole entry, looked up): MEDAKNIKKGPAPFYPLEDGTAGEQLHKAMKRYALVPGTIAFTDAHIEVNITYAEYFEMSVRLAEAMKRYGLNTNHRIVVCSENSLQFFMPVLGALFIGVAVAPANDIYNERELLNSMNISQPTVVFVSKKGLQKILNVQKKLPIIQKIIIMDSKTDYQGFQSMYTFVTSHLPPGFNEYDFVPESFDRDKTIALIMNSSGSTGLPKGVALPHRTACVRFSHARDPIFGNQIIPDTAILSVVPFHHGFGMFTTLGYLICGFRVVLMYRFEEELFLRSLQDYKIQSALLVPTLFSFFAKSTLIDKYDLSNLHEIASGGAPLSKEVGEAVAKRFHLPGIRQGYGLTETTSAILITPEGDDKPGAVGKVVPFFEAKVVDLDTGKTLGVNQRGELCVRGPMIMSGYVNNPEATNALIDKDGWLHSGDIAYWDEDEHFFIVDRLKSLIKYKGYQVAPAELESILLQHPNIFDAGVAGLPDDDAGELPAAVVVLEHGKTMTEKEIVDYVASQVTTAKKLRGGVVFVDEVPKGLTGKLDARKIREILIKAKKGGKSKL
# Chain of Voltage-gated inwardly rectifying potassium channel KCNH2 (Homo sapiens) (Q12809 whole entry, looked up): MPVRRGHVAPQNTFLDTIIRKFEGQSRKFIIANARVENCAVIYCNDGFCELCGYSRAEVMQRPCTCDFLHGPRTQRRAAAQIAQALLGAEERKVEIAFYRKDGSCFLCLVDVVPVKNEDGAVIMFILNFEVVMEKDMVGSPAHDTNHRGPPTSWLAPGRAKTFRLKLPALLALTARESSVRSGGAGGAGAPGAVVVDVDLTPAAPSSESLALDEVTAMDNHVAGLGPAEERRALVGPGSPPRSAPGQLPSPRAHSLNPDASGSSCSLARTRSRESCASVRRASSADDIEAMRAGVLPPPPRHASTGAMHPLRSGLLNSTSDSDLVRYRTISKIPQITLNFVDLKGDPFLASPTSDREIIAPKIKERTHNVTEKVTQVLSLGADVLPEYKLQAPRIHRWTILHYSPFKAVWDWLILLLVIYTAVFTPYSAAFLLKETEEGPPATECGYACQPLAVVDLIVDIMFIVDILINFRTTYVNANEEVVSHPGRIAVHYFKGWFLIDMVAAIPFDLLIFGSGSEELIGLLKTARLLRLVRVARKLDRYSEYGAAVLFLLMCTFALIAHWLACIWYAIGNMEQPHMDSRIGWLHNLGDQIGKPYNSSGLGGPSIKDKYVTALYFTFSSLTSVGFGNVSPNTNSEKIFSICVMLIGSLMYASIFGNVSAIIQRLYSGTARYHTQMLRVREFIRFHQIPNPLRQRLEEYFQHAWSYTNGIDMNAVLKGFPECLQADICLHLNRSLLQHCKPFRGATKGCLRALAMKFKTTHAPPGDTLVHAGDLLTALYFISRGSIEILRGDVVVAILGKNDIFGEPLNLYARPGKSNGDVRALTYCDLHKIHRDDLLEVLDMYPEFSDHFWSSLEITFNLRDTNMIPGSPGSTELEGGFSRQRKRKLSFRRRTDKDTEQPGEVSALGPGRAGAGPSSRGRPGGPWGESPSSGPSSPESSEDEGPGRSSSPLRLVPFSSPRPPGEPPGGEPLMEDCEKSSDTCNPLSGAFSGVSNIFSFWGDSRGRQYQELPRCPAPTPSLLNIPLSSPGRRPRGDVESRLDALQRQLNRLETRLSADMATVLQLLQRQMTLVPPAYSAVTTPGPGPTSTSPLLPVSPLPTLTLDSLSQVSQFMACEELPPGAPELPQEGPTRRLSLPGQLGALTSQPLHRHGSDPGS
SMILES,Potency [1],Potency [2],Potency [3],Potency [4]
CCOC(=O)c1ccc(C#Cc2ccc3c(c2)C(C)(C)CCS3)nc1,8.91 µM (active),inactive,inactive,
CCC(=O)O[C@]1(C(=O)CCl)[C@@H](C)C[C@H]2[C@@H]3CCC4=CC(=O)C=C[C@]4(C)[C@@]3(F)[C@@H](O)C[C@@]21C,inactive,,,
CN1CCN(c2c(F)cc3c(=O)c(C(=O)O)cn4c3c2OCN4C)CC1,inactive,inactive,inactive,inactive
CCc1c2c(nc3ccc(OC(=O)N4CCC(N5CCCCC5)CC4)cc13)-c1cc3c(c(=O)n1C2)COC(=O)[C@]3(O)CC,inactive,inactive,inactive,
C[C@@H]1CN(c2c(F)c(N)c3c(=O)c(C(=O)O)cn(C4CC4)c3c2F)C[C@H](C)N1,inactive,,,
C#CCN[C@@H]1CCc2ccccc21,inactive,inactive,inactive,inactive
COC(=O)Nc1nc2ccc(C(=O)c3ccccc3)cc2[nH]1,inactive,inactive,inactive,inactive
CCCN[C@H]1CCc2nc(N)sc2C1,inactive,inactive,inactive,
CC(C)Cn1cnc2c(N)nc3ccccc3c21,inactive,inactive,inactive,
Nc1nc(N)nc(-c2cc(Cl)ccc2Cl)n1,inactive,inactive,inactive,inactive
N[C@@H](C(=O)N[C@@H]1C(=O)N2C(C(=O)O)=C(Cl)CS[C@H]12)c1ccccc1,inactive,inactive,inactive,inactive
CCN[C@H]1C[C@H](C)S(=O)(=O)c2sc(S(N)(=O)=O)cc21,inactive,,,
O=S(=O)(c1cccc2cnccc12)N1CCCNCC1,inactive,inactive,inactive,inactive
O=C(O)CCn1c2c(c3ccccc31)C[C@H](NS(=O)(=O)c1ccc(F)cc1)CC2,inactive,inactive,inactive,inactive
CCn1cc(C(=O)O)c(=O)c2cc(F)c(N3CCNCC3)nc21,inactive,inactive,inactive,inactive
O=c1oc2c(O)c(O)cc3c(=O)oc4c(O)c(O)cc1c4c23,inactive,36.1 µM (active),inactive,inactive
CCn1cc(C(=O)O)c(=O)c2cc(F)c(N3CCNCC3)cc21,inactive,inactive,inactive,inactive
Cc1onc(-c2ccccc2Cl)c1C(=O)N[C@@H]1C(=O)N2[C@@H]1SC(C)(C)[C@@H]2C(=O)O,inactive,,,
